From PubChem BioAssay (Tox21)
Results filed as inconclusive are left out. The source made the active and inactive calls. Unless noted, the call rests on the fitted dose curve; in most records, active means well fitted curve in the direction sought with a large enough effect in the repeat runs; inconclusive means weak or mixed curves; inactive means no such curve, though single readings can be large; an effect the other way counts as inactive or inconclusive.

Key:
[1] = target: Luciferin 4-monooxygenase (Photinus pyralis) (UniProt P08659); experiment: qHTS assay to identify small molecule inhibitors of firefly luciferase (AID 1224835); further: nearly all actives have a fitted effect of over 25% in size; further: potency means the concentration at half of the fitted maximal effect
Luciferin 4-monooxygenase (Photinus pyralis), sequence (P08659 whole entry, looked up): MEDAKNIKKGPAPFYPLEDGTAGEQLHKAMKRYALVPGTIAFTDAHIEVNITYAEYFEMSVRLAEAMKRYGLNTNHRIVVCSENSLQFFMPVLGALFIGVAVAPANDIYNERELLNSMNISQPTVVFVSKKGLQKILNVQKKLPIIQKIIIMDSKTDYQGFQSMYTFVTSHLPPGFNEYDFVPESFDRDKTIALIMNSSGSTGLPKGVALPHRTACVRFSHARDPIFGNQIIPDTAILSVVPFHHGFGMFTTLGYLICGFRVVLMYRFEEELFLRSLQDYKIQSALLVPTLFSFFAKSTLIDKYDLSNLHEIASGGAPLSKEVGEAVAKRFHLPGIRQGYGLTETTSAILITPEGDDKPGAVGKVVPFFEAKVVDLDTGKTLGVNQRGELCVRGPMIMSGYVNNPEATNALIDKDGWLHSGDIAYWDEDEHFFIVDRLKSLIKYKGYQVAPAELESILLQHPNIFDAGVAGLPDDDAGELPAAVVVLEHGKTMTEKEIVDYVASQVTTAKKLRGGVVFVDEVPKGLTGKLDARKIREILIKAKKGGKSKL
Procedure, shortened: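 Biochemical qHTS: compounds run as interplate titrations against purified firefly enzyme, with D-luciferin and ATP each at its KM concentration. Light output recorded by CCD imaging.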

[2] = qHTS assay to identify small molecule agonists of the constitutive androstane receptor (CAR) signaling pathway - cell viability counter screen (AID 1224836); further: series mostly up to about 92 µM; nearly all actives have a fitted effect of over 45% in size
Procedure, shortened: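 Double-stable HepG2 hepatoma cells (hCAR plus CYP2B6-2.2kb) are treated for 23 h at 37 C with test compounds in 15-point concentration series. PK11195 at 0.75 uM final is co-added. Cell viability is quantified by CellTiter-Fluor.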

[3] = qHTS assay to identify small molecule antagonists of the constitutive androstane receptor (CAR) signaling pathway - cell viability counter screen (AID 1224837); further: series mostly up to about 92 µM; nearly all actives have a fitted effect of over 45% in size
Procedure, shortened: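 Viability was measured with CellTiter-Fluor in a HepG2 line carrying stably transfected hCAR and a CYP2B6-2.2kb construct. Cells were exposed for 23 hr at 37 C to 15 compound concentrations with 50 nM CITCO as agonist.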

[4] = target: Nuclear receptor subfamily 1 group I member 3 (Homo sapiens) (UniProt Q14994); experiment: qHTS assay to identify small molecule antagonists of the constitutive androstane receptor (CAR) signaling pathway (AID 1224838);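 further: HepG2 cells stably expressing hCAR with CYP2B6 luciferase reporter stimulated by CITCO; nearly all actives have a fitted effect of over 40% in size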; further: potency means the concentration at half of the fitted maximal effect
Nuclear receptor subfamily 1 group I member 3 (Homo sapiens), sequence (Q14994 whole entry, looked up): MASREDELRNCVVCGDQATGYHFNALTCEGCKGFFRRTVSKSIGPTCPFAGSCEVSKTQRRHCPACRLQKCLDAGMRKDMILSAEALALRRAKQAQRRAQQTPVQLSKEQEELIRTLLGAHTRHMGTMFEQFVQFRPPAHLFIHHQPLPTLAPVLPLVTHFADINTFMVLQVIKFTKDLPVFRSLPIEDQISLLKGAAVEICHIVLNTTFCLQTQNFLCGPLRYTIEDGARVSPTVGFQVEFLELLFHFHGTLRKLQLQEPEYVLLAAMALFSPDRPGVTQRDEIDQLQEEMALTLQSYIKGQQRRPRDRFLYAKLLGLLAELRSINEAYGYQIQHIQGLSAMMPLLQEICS
Procedure, shortened: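 Antagonist mode used CITCO at a final 50 nM to activate CAR in human hepatoma HepG2 cells carrying stable hCAR and a 2.2 kb CYP2B6 promoter-luciferase construct. Compounds were tested at 15 concentrations over 24 h, with luminescence as the end point.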

[5] = target: Nuclear receptor subfamily 1 group I member 3 (Homo sapiens) (UniProt Q14994); experiment: qHTS assay to identify small molecule agonists of the constitutive androstane receptor (CAR) signaling pathway (AID 1224839); further: nearly all actives have a fitted effect of over 15% in size; further: potency means the concentration at half of the fitted maximal effect
Procedure, shortened: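 Readout: firefly luciferase luminescence via ONE-Glo. System: HepG2 double-stable for hCAR and CYP2B6-2.2kb. Conditions: 15-point compound titration, PK11195 at 0.75 uM final, 24 h incubation.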

[6] = qHTS assay to identify small molecule antagonists of the estrogen related receptor signaling pathway with the pleiotropic PPARgamma coactivator (PGC) from Tox21 10K library - cell viability counter screen (AID 1224840; active means well fitted cell-killing curve with a large enough effect in the repeat runs, not every such curve was filed as active; further: nearly all actives have a fitted effect of over 40% in size)
Procedure, shortened: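 Multiplexed viability counter screen in the PGC/ERR cell line: cells treated with DMSO-dissolved compounds for 17.5 hours at 37 C, then viability measured as CellTiter-Fluor fluorescence.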

[7] = qHTS assay to identify small molecule agonists of the estrogen related receptor signaling pathway with the pleiotropic PPARgamma coactivator (PGC) from Tox21 10K library (AID 1224842); further: nearly all actives have a fitted effect of over 15% in size
Procedure, shortened: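 PGC/ERR reporter cell line, 2,000 cells per well, incubated 6 h at 37 C before 23 nL compound in DMSO was added. After 18 h at 37 C, One-Glo luminescence read following 30 min at room temperature.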

[8] = qHTS assay to identify small molecule antagonists of the estrogen related receptor (ERR) signaling pathway from Tox21 library - cell viability counter screen (AID 1224834); further: nearly all actives have a fitted effect of over 30% in size
Procedure, shortened: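 ERR cells, 2,000/well; 6 h settle at 37 C/5% CO2; pin-tool compound transfer in DMSO; 17.5 h at 37 C; CellTiter-Fluor, 30 min; fluorescence intensity.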

[9] = qHTS assay to identify small molecule antagonists of the estrogen related receptor signaling pathway with the pleiotropic PPARgamma coactivator (PGC) from Tox21 10K library (AID 1224841; call rule not given here; further: actives are mostly falling curves and most rising ones were filed inactive; nearly all actives have a fitted effect of over 50% in size; further: potency means the concentration at half of the fitted maximal effect; on activity, negative = inhibition: series mostly up to about 92 µM)
Procedure, shortened: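 Steps: plate 2,000 PGC/ERR cells per well; incubate 6 h at 37 C with 5% CO2; transfer compounds from DMSO stocks by pin tool; incubate 18 h at 37 C; add One-Glo; measure luminescence 30 min later.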
On the % scale 0 is the no-effect control and ±100 the full control effect.

N#CC1(O)CCCCC1
inactive: Potency [1] | outcome [2] | outcome [3] | Potency [4] | Potency [5] | outcome [6] | Potency [7]

CC(C)[C@H](N)C(=O)OCCOCn1cnc2c(=O)[nH]c(N)nc21
inactive: Potency [8] | Potency [1] | outcome [3] | outcome [6]

CCn1c(=O)c2c(nc(/C=C/c3ccc(OC)c(OC)c3)n2C)n(CC)c1=O
inactive: Potency [1] | outcome [2] | outcome [3] | Potency [4] | Potency [5] | outcome [6] | Potency [7]

CC(=O)CCc1ccc(O)cc1
inactive: Potency [8] | Potency [1] | outcome [3] | outcome [6]

CCC(C(=O)NC(N)=O)c1ccccc1 (stereo unspecified)
inactive: Potency [8] | Potency [1] | outcome [3] | outcome [6] | Potency [9] | Potency [7]

Cc1c(F)cc2c(=O)c(C(=O)O)cn3c2c1CCC3C (stereo unspecified)
inactive: Potency [1] | outcome [2] | outcome [3] | Potency [4] | outcome [6] | Potency [7]

COC(=O)CCCCCCCCC(=O)OC
inactive: Potency [8] | Potency [1] | outcome [3] | outcome [6] | Potency [9] | Potency [7]

OCCN1C[C@H](O)[C@@H](O)[C@H](O)[C@H]1CO
inactive: Potency [8] | Potency [1] | outcome [3] | outcome [6]

Cc1ccc(N)cc1[N+](=O)[O-]
inactive: Potency [1] | outcome [3] | Potency [4] | outcome [6]

CC12CCC(CC1=O)C2(C)C (stereo unspecified)
inactive: Potency [8] | Potency [1] | outcome [3] | Potency [4] | outcome [6] | Potency [7]

O=S(=O)(c1cccc2cnccc12)N1CCCNCC1
inactive: Potency [8] | Potency [1] | outcome [6] | Potency [7]
active: Potency [4] 13.3 µM | Potency [9] 23.7 µM

CCOC(=O)Cn1c(=O)sc2cccc(Cl)c21
active: Potency [5] 54.5 µM
inactive: Potency [8] | Potency [1] | outcome [3] | Potency [4] | outcome [6] | Potency [9] | Potency [7]

Cc1ncc(CSSCc2cnc(C)c(O)c2CO)c(CO)c1O
inactive: Potency [8] | Potency [1] | outcome [3] | outcome [6] | Potency [9] | Potency [7]

CCO[Si](CCCN=C=O)(OCC)OCC
inactive: Potency [8] | Potency [1] | outcome [3] | Potency [4] | Potency [5] | outcome [6] | Potency [7]

Cn1ccc2cc3c(cc21)CCN3C(=O)Nc1cccnc1
inactive: viability change, negative = cytotoxic [2] -0.1% [at 19 µM] | activity change, negative = cytotoxicity [3] -15.3% [at 19 µM] | activity, negative = inhibition [4] 213% [at 19 µM] | viability change, negative = cytotoxic [6] -15.1% [at 19 µM]
active: Potency [1] 3.79 µM | Potency [5] 1.64 µM

CN(C)C(=O)Nc1ccccc1
inactive: Potency [8] | Potency [1] | outcome [3] | Potency [4] | Potency [5] | outcome [6] | Potency [7]

CCn1cc(C(=O)O)c(=O)c2cc(F)c(N3CCN(C)CC3)cc21
inactive: viability change, negative = cytotoxic [8] 3.25% [at 19 µM] | viability change, negative = cytotoxic [2] 2.39% [at 19 µM] | activity change, negative = cytotoxicity [3] 2.92% [at 19 µM] | viability change, negative = cytotoxic [6] 8.09% [at 19 µM]

CO
inactive: Potency [8] | outcome [2] | outcome [3] | Potency [4] | outcome [6] | Potency [9] | Potency [7]

Cc1c(C)n(CCN(C)C)c2ccc(C(=O)OCCN(C)C)cc12
active: Potency [4] 29.8 µM
inactive: Potency [8] | Potency [1] | Potency [5] | Potency [7]

O=C1OC(=O)c2cc([N+](=O)[O-])ccc21
inactive: Potency [8] | outcome [2] | outcome [3] | outcome [6]

O=C(CCOCCOCCOCCOCCC(=O)Nc1c(I)cc(I)c(C(=O)O)c1I)Nc1c(I)cc(I)c(C(=O)O)c1I
inactive: Potency [8] | Potency [1] | outcome [3] | outcome [6]

Nc1ccc2cc(S(=O)(=O)O)ccc2c1
inactive: Potency [8] | outcome [2] | outcome [3] | Potency [4] | Potency [5] | outcome [6]

COC(=O)c1ccc(C(=O)OC)c(C(=O)OC)c1
inactive: Potency [8] | outcome [2] | outcome [3] | Potency [4] | Potency [5] | outcome [6] | Potency [9] | Potency [7]

COC[C@H](c1ccc(C(F)(F)F)cc1)N1CCN(C2(C)CCN(C(=O)c3c(C)ncnc3C)CC2)C[C@H]1C
inactive: Potency [8] | Potency [1] | outcome [3] | Potency [4] | Potency [5] | outcome [6] | Potency [9] | Potency [7]

CC1(C)SC(C)(C)SC(C)(C)S1
inactive: Potency [8] | Potency [1] | outcome [3] | outcome [6] | Potency [9] | Potency [7]

CCCc1ccc(N)cc1
inactive: Potency [8] | outcome [2] | outcome [3] | Potency [4] | outcome [6]
